Hits are enriched below; roughly 32% of the tested compounds scored in any of these assays.
CYP2C9 act = human CYP2C9 activators, primary screen, biochemical, luminescence; activation factor at 5 µM; recombinant CYP2C9, luciferin-H conversion; hits give high values; factor 1 = untreated enzyme, 0 = blocked; 96,000 compounds, 1.4% hits; Cytochrome P450 2C9 (Homo sapiens), P11712;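 active = activation factor of 2 or more for CYP2C9 at a 5 µM dose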
Target sequence (P11712 whole entry, looked up): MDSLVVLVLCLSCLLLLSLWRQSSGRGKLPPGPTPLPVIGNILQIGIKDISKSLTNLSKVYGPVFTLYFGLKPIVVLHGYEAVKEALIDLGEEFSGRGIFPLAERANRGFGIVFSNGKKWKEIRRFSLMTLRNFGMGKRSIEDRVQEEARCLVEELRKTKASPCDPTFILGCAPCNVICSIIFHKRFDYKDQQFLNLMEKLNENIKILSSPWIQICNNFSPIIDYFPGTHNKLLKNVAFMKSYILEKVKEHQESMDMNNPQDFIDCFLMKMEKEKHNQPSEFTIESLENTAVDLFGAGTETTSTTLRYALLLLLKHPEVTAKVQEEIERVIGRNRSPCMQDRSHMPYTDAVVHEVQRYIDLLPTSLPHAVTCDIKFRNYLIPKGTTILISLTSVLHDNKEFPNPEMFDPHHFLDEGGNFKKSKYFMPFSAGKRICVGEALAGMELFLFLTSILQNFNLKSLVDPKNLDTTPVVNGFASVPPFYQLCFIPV
CYP2C19 act = human CYP2C19 activators, primary screen, biochemical, luminescence; Cytochrome P450 2C19 (Homo sapiens), P33261; recombinant CYP2C19, luciferin-H EGE luminescence; hits give high values; 0 = fully inhibited enzyme, 1 = untreated enzyme; activation factor at 5 µM; 96,000 tested, under 10 active;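 active = activation factor of at least 2 at 5 µM in the primary screen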
CYP2C9 inhib = blockers of cytochrome P450 2C9 activity – biochemical, luminescence, ADME assay, primary screen. P11712. CYP2C9 Supersomes, luciferin-H conversion. inhibition, % at 5 µM. 96,000 compounds, 20% hits;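 active = blocking of liver enzyme CYP2C9 beyond about 50% at 5 µM, limit read from the data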
CYP2C19 inhib = blockers of cytochrome P450 2C19 activity – biochemical, luminescence, ADME assay, primary screen | 96,000 compounds, 21% hits | CYP2C19 Supersomes, luciferin-H EGE luminescence, 30 min | inhibition, % at 5 µM | AID 778, 2007 | P33261;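 active = CYP2C19 inhibition above a set limit at 5 µM in the primary screen, cut at about 50% in these data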
PostGolgi ctrl = growth inhibition of yeast control strain, primary screen, counter-screen for post-Golgi transport modulator project | efflux-deficient yeast background strain, growth absorbance A615, 16 h | inhibition, % at 10 µM | 98,000 compounds, 5% hits | AID 738, 2007
PostGolgi yeast = phenotypic screen on post-Golgi transport, primary screen. post-Golgi transport phenotypic cell assay. inhibition, % at 10 µM. 98,000 compounds, 0.9% hits. AID 739, 2007;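 also: yeast cells grown in 1536-well plates; yeast grown about 18 h at 30C before absorbance read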
Numbers stand for hits; i = inactive; nt = not tested or not shown. Rule as the data show it, unless noted: active = inhibition above about 30%; inactive = the rest.

SMILES	CYP2C9 act	CYP2C19 act	CYP2C9 inhib	CYP2C19 inhib	PostGolgi ctrl	PostGolgi yeast
O=C(Nc1ccc2c(c1)OCCO2)C1CCN(S(=O)(=O)c2cccc3nsnc23)CC1	i	i	i	i	i	i
Cc1ccc(NC(=O)CSc2nc3c(c(=O)[nH]2)CCC3)cc1C	i	i	51	i	i	i
COc1cccc(C(=O)Nc2nnc(-c3cccs3)o2)c1	i	i	i	i	39	i
CC(C)C(NC(=O)C(c1ccccc1)c1ccccc1)c1nc2ccccc2[nH]1 (stereo unspecified)	i	i	i	i	i	i
Cn1c(=O)c2cc(S(=O)(=O)N3CCOCC3)ccc2n(C)c1=O	i	i	i	i	i	i
C=CCNC(=O)c1cccn1-c1ccsc1C(=O)OC	i	i	i	i	i	i
CC(=O)N(C)c1ccc(NC(=O)/C=C/c2ccccc2Cl)cc1	i	i	i	i	i	i
O=C(NCC(F)(F)F)Nc1cccnc1	nt	nt	nt	nt	i	i
COc1ccc(C2C(C(=O)N3CCCC3)CC(=O)N2c2ccc(OC)cc2)cc1 (stereo unspecified)	i	i	i	i	38	i
CCOC(=O)c1ccc(NCc2ccc(N(C)C)cc2)cc1	i	i	i	54	i	i
CC1(C)NC(=O)N(CCOCCSc2ccccc2)C1=O	i	i	i	86	i	i
COc1ccc(N2C3=[N+](CC2(C)O)c2ccccc2CC3)cc1 (stereo unspecified)	i	i	i	i	i	i
CCOC(=O)Cc1nnc(Nc2cccc(O)c2)c2ccccc12	i	i	i	i	i	i
CSCSC1=C(C#N)C(c2ccc(Cl)cc2)C(C(C)=O)=C(C)N1 (stereo unspecified)	i	i	100	98	i	i
N#CC(c1ccc(F)cc1)c1ccc(C(=O)c2ccc(F)cc2)cc1 (stereo unspecified)	i	i	77	i	i	i
O=C(CN1CCN(S(=O)(=O)c2ccc(Br)cc2)CC1)Nc1ccc(F)cc1F	i	i	i	54	i	i
Cc1ccccc1-n1c(SCC(=O)c2cc(C)n(C)c2C)nnc1-c1ccncc1	i	i	92	99	i	i
Cc1cc(C)nc(NS(=O)(=O)c2ccccc2)n1	i	i	i	i	i	i
CCOc1ccccc1NC(=O)CN(Cc1ccccc1)S(C)(=O)=O	i	i	i	94	i	i
O=C(NCC(=O)N(c1ccc2c(c1)OCCO2)C(C(=O)NC1CCCC1)c1ccco1)c1ccco1 (stereo unspecified)	nt	nt	nt	nt	i	i
O=C(c1ccco1)N(Cc1ccco1)c1ccc(O)cc1	i	i	53.7	i	i	i
CN(C)C(=O)c1ccc(NC(=O)c2cncc(Br)c2)cc1	nt	nt	nt	nt	i	i
O=C1CC(SCCc2nc3ccccc3[nH]2)C(=O)N1c1ccc(Cl)cc1 (stereo unspecified)	i	i	i	i	i	i
O=C1CCC(=O)N1CN(Cc1ccco1)CN1C(=O)CCC1=O	i	i	i	i	i	i
NC(=O)c1ccc(F)cc1	nt	nt	nt	nt	i	i
SMILES	CYP2C9 act	CYP2C19 act	CYP2C9 inhib	CYP2C19 inhib	PostGolgi ctrl	PostGolgi yeast
Cc1ccccc1OCC(=O)NC1=NCCS1	i	i	i	51	i	i
COc1cccc(C2C(C(=O)OC(C)C)=C(C)Nc3ncnn32)c1 (stereo unspecified)	i	i	i	i	i	i
CC(=O)n1nc(-c2ccc(Cl)cc2)nc1NCc1ccco1	i	i	i	i	i	i
COc1ccccc1-c1noc(-c2cccs2)n1	i	i	i	i	32.1	i
FC(F)Oc1ccc(NC(=S)NCc2ccccc2)cc1Cl	2.2	i	i	50	i	i
COc1ccc(N2CCN(Cc3nc4c(c(=O)n(C)c(=O)n4C)n3C(C)C(C)=O)CC2)cc1 (stereo unspecified)	i	i	i	i	i	i
CCC(c1nc2ccccc2c(=O)n1CCCn1ccnc1)N1C(=O)c2ccccc2C1=O (stereo unspecified)	i	i	85	93	i	i
COc1cccc(C(O)CC(N)=O)c1 (stereo unspecified)	i	i	i	i	i	i
COc1ccccc1Oc1coc2cc(O)ccc2c1=O	2	i	i	i	i	i
CCOC(=O)c1sc(N)c(C#N)c1CSc1nc2ccc(C)cc2[nH]1	i	i	76	77	i	i
Cc1ccc(CNS(=O)(=O)c2ccc3oc(C(=O)O)c(C)c3c2)cc1	i	i	66.6	i	i	i
O=S(=O)(c1ccc(Oc2ncnc3scc(-c4ccccc4)c23)cc1)N1CCOCC1	i	i	73	72	i	i
CCOC(=O)Cc1csc(NC(=O)COc2ccc3ccccc3c2)n1	i	i	i	53	i	i
CCOc1cc(CNC(C)C)c(Cl)cc1OCC(=O)NCCc1ccccc1	i	i	i	77	i	i
COCCNC(=O)c1onc(CSc2cccc(Cl)c2)c1C(=O)O	i	i	i	i	i	i
O=c1c2ccccc2nnn1CSc1nnc(-c2ccc3c(c2)OCO3)o1	i	i	i	i	i	i
Cc1ccc(NC(=O)CSc2nnc(-c3ccccc3Br)o2)cc1C	i	i	73	51	i	i
CCOC(=O)c1c(C)oc2ccc(OCC(N)=O)cc12	i	i	i	i	i	i
CCCCn1c(SCC(=O)OC)nc2c1c(=O)n(C)c(=O)n2C	i	i	i	i	i	i
Cc1cc(C)n(-c2nnc(C)n2NS(=O)(=O)c2ccc(F)cc2)n1	i	i	i	i	i	i
COC(=O)COc1ccc(S(=O)(=O)Nc2ccc(C(N)=O)cc2)cc1Cl	i	i	i	i	i	i
CCCCN1C(=O)C(NC(=O)C2CC2)(C(F)(F)F)C2=C1CC(C)(C)CC2=O (stereo unspecified)	i	i	i	i	i	i
CCC(C)NC(=O)CSc1nc(-c2cccs2)cc(C(F)(F)F)n1 (stereo unspecified)	i	i	88	97	i	i
COc1ccccc1NC=C1C(=O)OC2(CCCCC2)OC1=O	2.8	i	i	i	i	i
COc1cccc(-n2c(SCC(N)=O)nc3c([nH]c4ccccc43)c2=O)c1	i	i	51.6	i	i	i

High-throughput results: PubChem, several laboratories
